Experimental data as given in PubChem BioAssay AID1117353 (Cheminformatics & Chemogenomics Research Group (CCRG), …, 2015).
Unmarked numbers belong to inactive results. Rule as the data show it: active = inhibition above about 50%; inactive = the rest.

Biological target: Vascular endothelial growth factor receptor 2 (Homo sapiens) (UniProt P35968)
Assay: Biochemical primary assay, inhibitors of H. sapiens VEGFR2, LANCE Ultra time-resolved FRET readout, NPC library (AID 1117353)
Details: LANCE Ultra TR-FRET kinase assay; series mostly up to 20 µM; inhibition: at the top concentration

Sequence of Vascular endothelial growth factor receptor 2 (Homo sapiens) (P35968 whole entry, looked up): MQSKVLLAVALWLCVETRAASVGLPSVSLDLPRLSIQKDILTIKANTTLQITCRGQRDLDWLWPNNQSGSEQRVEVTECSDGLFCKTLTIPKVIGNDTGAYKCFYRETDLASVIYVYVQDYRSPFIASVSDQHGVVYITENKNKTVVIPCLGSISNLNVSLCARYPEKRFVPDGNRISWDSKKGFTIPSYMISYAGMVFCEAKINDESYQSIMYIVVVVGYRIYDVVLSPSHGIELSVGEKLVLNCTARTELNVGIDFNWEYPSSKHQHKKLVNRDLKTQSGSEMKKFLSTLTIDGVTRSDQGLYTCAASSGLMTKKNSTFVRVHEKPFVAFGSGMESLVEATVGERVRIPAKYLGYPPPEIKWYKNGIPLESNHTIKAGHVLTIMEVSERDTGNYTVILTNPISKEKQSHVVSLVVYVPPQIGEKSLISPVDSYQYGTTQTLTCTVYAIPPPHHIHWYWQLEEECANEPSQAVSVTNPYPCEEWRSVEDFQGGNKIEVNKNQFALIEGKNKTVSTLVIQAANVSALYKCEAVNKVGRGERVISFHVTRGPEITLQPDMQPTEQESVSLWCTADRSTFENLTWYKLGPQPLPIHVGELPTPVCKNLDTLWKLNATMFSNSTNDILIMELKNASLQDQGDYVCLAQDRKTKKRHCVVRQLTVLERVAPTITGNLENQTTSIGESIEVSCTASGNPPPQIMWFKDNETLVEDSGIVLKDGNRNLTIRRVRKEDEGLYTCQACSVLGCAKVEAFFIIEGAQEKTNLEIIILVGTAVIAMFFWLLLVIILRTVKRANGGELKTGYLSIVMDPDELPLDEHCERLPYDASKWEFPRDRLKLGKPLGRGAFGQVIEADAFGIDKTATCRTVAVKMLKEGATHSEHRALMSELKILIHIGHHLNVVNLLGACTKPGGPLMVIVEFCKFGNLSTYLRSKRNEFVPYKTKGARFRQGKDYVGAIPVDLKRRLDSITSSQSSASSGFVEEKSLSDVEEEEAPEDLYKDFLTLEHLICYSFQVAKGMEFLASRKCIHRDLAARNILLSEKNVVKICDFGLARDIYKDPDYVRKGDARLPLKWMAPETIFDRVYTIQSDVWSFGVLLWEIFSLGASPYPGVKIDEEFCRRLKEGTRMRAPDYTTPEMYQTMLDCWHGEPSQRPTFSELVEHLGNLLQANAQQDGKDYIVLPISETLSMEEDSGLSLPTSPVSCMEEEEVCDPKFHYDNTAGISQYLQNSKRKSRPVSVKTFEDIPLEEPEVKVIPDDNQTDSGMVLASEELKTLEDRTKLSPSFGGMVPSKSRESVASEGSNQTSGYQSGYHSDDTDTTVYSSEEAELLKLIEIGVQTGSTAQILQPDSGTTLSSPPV

Compound | inhibition [%]
Cc1ccc([N+](=O)[O-])[c]2c1[O][Hg]2 | 43.9
O=C(CCl)c1ccc(Cl)cc1Cl | -9.46
C=C(C)[C@H]1Cc2c(ccc3c2O[C@@H]2COc4cc(OC)c(OC)cc4[C@@H]2C3=O)O1 | 17.2
